Laboratory results as given in PubChem BioAssay AID651650 (Sanford-Burnham Center for Chemical Genomics, 2012).

These compounds were tested against Neuropilin-1 (Homo sapiens) (UniProt O14786) (assay: blockers of CendR peptide binding to NRP-1 – biochemical, FP and AlphaScreen panel, dose response (AID 651650)). Conditions: NRP-1 b1b2 / RPARPAR peptide binding, FP or AlphaScreen; run 1, at 100 µM (top of the series).
Sequence of Neuropilin-1 (Homo sapiens) (O14786 whole entry, looked up): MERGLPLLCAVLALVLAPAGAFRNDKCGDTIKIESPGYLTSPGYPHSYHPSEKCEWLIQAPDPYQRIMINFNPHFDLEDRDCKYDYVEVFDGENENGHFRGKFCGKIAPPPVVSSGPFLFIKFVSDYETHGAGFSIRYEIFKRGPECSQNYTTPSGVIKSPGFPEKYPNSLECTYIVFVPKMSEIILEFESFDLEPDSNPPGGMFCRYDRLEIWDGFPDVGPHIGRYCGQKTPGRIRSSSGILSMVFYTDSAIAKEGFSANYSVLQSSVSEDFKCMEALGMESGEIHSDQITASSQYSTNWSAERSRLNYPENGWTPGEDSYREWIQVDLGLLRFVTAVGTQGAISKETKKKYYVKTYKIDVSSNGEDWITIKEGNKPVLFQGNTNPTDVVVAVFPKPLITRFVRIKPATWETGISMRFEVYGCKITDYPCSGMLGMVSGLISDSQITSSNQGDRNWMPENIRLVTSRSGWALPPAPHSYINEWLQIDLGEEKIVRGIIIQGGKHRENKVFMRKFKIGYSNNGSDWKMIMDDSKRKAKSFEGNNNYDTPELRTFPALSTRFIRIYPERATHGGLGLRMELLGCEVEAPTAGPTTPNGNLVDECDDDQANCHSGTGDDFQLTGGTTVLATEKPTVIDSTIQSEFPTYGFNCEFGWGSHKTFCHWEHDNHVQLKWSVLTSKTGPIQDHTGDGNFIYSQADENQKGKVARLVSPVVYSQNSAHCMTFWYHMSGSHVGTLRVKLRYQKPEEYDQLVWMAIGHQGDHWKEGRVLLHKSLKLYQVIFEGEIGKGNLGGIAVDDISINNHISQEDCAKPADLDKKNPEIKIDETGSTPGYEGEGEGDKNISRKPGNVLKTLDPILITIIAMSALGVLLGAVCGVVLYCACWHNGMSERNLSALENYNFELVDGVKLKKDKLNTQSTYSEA

Compound	inhibition [%]
Cc1ccc(Nc2c(-c3ccccc3O)nc3ncccn23)cc1	19.2
Cc1cc2c(cc1C)NC(c1nc3ccccc3[nH]1)C1=C(CC(C)(C)CC1=O)N2 (centres undefined)	20.6
FC(F)(F)C1CC(c2cccs2)Nc2ncnn21 (centres undefined)	46
CC(=O)Nc1cccc(-c2csc(NCc3ccccc3)n2)c1	26.4
CC(=O)Nc1cc(F)c2c(c1F)Cc1cc(F)ccc1-2	64
COc1ccc(Cl)cc1NC(=O)C(C)N1CCc2ccccc21 (centres undefined)	82.6
Cc1ccccc1-c1cnc(C(O)c2ccc(F)c(F)c2)[nH]1 (centres undefined)	43.1
COc1ccc(NC(=O)CN2CCN(c3c(C)cc(C)cc3C)CC2)cc1	2.2
Cc1ccccc1Nc1cc(=O)oc2ccccc12	5.19
O=S(=O)(c1ccccc1)c1nc(-c2ccc(F)cc2)oc1N1CCOCC1	24.8
COc1ccc(Cn2c(C3CC3)nc3ccc(NC(=O)c4cccnc4)cc3c2=O)cc1	88.1
CSc1ncccc1C(=O)OCC(=O)NC1CCCCC1	56.7
CC1(C)S[C@@H]2[C@H](NC(=O)COc3ccccc3)C(=O)N2C1C(=O)OCc1ccccc1 (some centres undefined)	53.2
COc1cc(C(=O)NCc2ccccc2)cc(Br)c1OC	-10
COc1ccc(CCNC(=O)c2c(O)c3cccc4c3n(c2=O)CC4)cc1OC	37.4
C=CCOc1c(CNc2ncn[nH]2)cccc1OCC	33.2
CCN(CC)C(=O)C1CCCN(C(=O)Nc2ccc3nsnc3c2)C1 (centres undefined)	21.5
CCCNC(=O)[C@H]1N2C(=O)c3c(ccc(OC)c3OC)C2SC1(C)C (some centres undefined)	51.5
CN1C(=O)c2oc3ccccc3c(=O)c2C1c1ccccn1 (centres undefined)	82.2
CCOC(=O)N1CCN(C(=O)c2cc3n(n2)C(C(F)(F)F)CC(c2ccc4c(c2)OCO4)N3)CC1 (centres undefined)	30.7

Compound	inhibition [%]
CC(C)(C)n1nc(-c2ccc(F)cc2)c2c(N)ncnc21	39.3
Cn1c(=O)c2c(ncn2CC(COCc2ccccc2)OCc2ccccc2)n(C)c1=O (centres undefined)	54.8
CCN(CC)C(=O)CSc1nnc(-c2c[nH]c3ccccc23)o1	46.9
CCOC(=O)C1=C(O)C(=O)N(c2ccccc2)C1c1cccc([N+](=O)[O-])c1 (centres undefined)	26.5
CCCc1c(O)c2ccccc2[nH]c1=O	5.68
O=c1c2cn[nH]c2nc(SCc2ccccc2F)n1-c1ccc(Br)cc1	53.3
Cc1ccc(C(=O)N2CCN(C34CC5CC(CC(C5)C3)C4)CC2)o1	57.6
CCc1cc(C(=O)OC)c(NC(=O)c2ccoc2C)s1	41.2
Fc1cnc(N2CCOCC2)nc1N1CCOCC1	49
O=C(c1ccco1)N1CCN(C(=O)c2ccccc2OC(=O)C23CC4CC(CC(C4)C2)C3)CC1	74.6
Cc1nn(-c2ccccc2)c(C)c1C(=O)OCC(=O)Nc1ccccc1	20.2
O=C(O)c1ccc(C(=O)Nc2cccc3ccccc23)c(C(=O)O)c1	76.6
CCOC(=O)c1ccc(N2CCN(C(=O)c3ccccc3)CC2)c(NC(=O)c2ccco2)c1	40.4
Cc1nnc(SC(C)C(=O)Nc2ccc(S(=O)(=O)NC3CCCCC3)cc2)s1 (centres undefined)	21.8
C/C(=N\N=c1/sc2ccccc2n1C)c1ccccn1	23.1
O=C(O/N=C1/CCSc2ccccc21)c1ccccc1	17.1
Cc1ccccc1NC(=S)NC(=O)COc1ccccc1C	98.2
CCCn1c(C)cc(C(=O)CSc2nc3nc(C)cc(C)n3n2)c1C	5.46
Cc1cc(C)n2c(SCC(=O)Nc3cccc(S(N)(=O)=O)c3)nnc2n1	-5.38
